PubChem BioAssay (NCI)
This is part of a sample that, as a whole, favours compounds with a hit. Of some 83,000 tested, about 20% had one in any assay.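 Percent growth is the endpoint: 0 to 100 indicates growth inhibition (40 means 60% inhibition), 0 means no net growth, and negative values indicate cell death.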 Calls of active or inactive are those of the source. The calls were made as follows: active = growth percent below 10; inactive = the rest.

Legend:
Test in all cases: NCI-60 one-dose screen, 48 h (100 = growth as untreated, 0 = no growth, -100 = all killed)
Settings in all cases: 10 µM unless noted
DU-145 prostate = test system: DU-145 prostate
K-562 leukemia = test system: K-562 leukemia
MALME-3M melanoma = test system: MALME-3M melanoma
MDA-MB-231 breast = test system: MDA-MB-231 breast
SF-268 CNS = test system: SF-268 CNS
SF-295 CNS = test system: SF-295 CNS
SF-539 CNS = test system: SF-539 CNS
M14 melanoma = test system: M14 melanoma
HCT-15 colon = test system: HCT-15 colon
HT29 colon = test system: HT29 colon
SNB-75 CNS = test system: SNB-75 CNS
U251 CNS = test system: U251 CNS
PC-3 prostate = test system: PC-3 prostate
UACC-62 melanoma = test system: UACC-62 melanoma
LOX IMVI melanoma = test system: LOX IMVI melanoma
SK-MEL-28 melanoma = test system: SK-MEL-28 melanoma
RXF 393 renal = test system: RXF 393 renal
UACC-257 melanoma = test system: UACC-257 melanoma
SNB-19 CNS = test system: SNB-19 CNS
SK-MEL-5 melanoma = test system: SK-MEL-5 melanoma

Measured: growth

CNc1ccc(Br)cc1-c1n[nH]c(=O)[nH]c1=O
inactive: DU-145 prostate 122% | K-562 leukemia 103% | MALME-3M melanoma 110% | MDA-MB-231 breast 94.2% | SF-268 CNS 111% | SF-295 CNS 79.6% | SF-539 CNS 103% | M14 melanoma 100% | HCT-15 colon 102% | HT29 colon 112% | SNB-75 CNS 77.4% | U251 CNS 96.2% | PC-3 prostate 99.5% | UACC-62 melanoma 105% | LOX IMVI melanoma 98.6% | SK-MEL-28 melanoma 107%

CN1CCN(c2nc(-c3ccncc3)nc3sc4c(c23)CCCCCC4)CC1
inactive: DU-145 prostate 91% | K-562 leukemia 35.5% | MALME-3M melanoma 76.8% | MDA-MB-231 breast 49.2% | SF-268 CNS 61.2% | SF-295 CNS 57.2% | SF-539 CNS 54.4% | M14 melanoma 105% | HCT-15 colon 76.5% | HT29 colon 24.3% | SNB-75 CNS 14.5% | U251 CNS 63.5% | PC-3 prostate 61.9% | UACC-62 melanoma 86.6% | LOX IMVI melanoma 64.9% | SK-MEL-28 melanoma 83.5%

COc1ccc(/C=C(\C#N)c2ccc(OC)cc2)cc1
inactive: DU-145 prostate 72.3% | K-562 leukemia 20.1% | MDA-MB-231 breast 72.8% | RXF 393 renal 65.3% | SF-268 CNS 78.4% | SF-295 CNS 47% | SF-539 CNS 79.7% | UACC-257 melanoma 83.8% | M14 melanoma 61.9% | HCT-15 colon 66.2% | HT29 colon 35.6% | SNB-75 CNS 76% | SNB-19 CNS 80.5% | U251 CNS 48.8% | PC-3 prostate 73.7% | SK-MEL-5 melanoma 32% | UACC-62 melanoma 54.5% | LOX IMVI melanoma 48.3% | SK-MEL-28 melanoma 80.6%

Cc1nc(NC(=O)COc2cccc(/C=C3\COc4ccccc4C3=O)c2)sc1C
active: K-562 leukemia -65.2% | MALME-3M melanoma -68.1% | MDA-MB-231 breast 0.962% | SF-268 CNS -63.3% | SF-539 CNS -63.9% | UACC-257 melanoma -49% | M14 melanoma -79.4% | HCT-15 colon -63.8% | HT29 colon -100% | U251 CNS -100% | SK-MEL-5 melanoma -81.8% | UACC-62 melanoma -18.9% | LOX IMVI melanoma -94.3% | SK-MEL-28 melanoma -61.2%
inactive: DU-145 prostate 63.1% | SF-295 CNS 25.3% | SNB-75 CNS 54.2%

CCCOC(=O)c1ccc2c(c1)[N+](=O)C(C(=O)c1ccccc1)=C(C(F)(F)F)[N+]2=O
active: DU-145 prostate -97.2% | K-562 leukemia -74% | MALME-3M melanoma -73.7% | MDA-MB-231 breast -90.4% | RXF 393 renal -93.2% | SF-268 CNS -81.4% | SF-539 CNS -95% | UACC-257 melanoma -94.2% | M14 melanoma -70.3% | HT29 colon -92.1% | SNB-75 CNS -98.5% | SNB-19 CNS -88.9% | UACC-62 melanoma -92.4% | LOX IMVI melanoma -74.7% | SK-MEL-28 melanoma -96.8%

CN1CCc2c(c3ccccc3c3ccccc23)C1
inactive: DU-145 prostate 45.7% | K-562 leukemia 27.1% | MALME-3M melanoma 53.4% | MDA-MB-231 breast 59.6% | SF-268 CNS 39.1% | SF-295 CNS 45.1% | SF-539 CNS 50.8% | UACC-257 melanoma 37.6% | M14 melanoma 56.2% | HCT-15 colon 31.3% | HT29 colon 37.7% | SNB-75 CNS 66.1% | SNB-19 CNS 66.2% | PC-3 prostate 64% | UACC-62 melanoma 61.3% | SK-MEL-28 melanoma 87.4%

CC(=O)OC[C@H](O)[C@@]1(O)CC[C@H]2[C@@H]3CCC4=CC(=O)CC[C@]4(C)[C@H]3[C@@H](O)C[C@@]21C
inactive: DU-145 prostate 93.7% | K-562 leukemia 89.5% | MALME-3M melanoma 95.8% | RXF 393 renal 134% | SF-268 CNS 97.1% | SF-295 CNS 111% | SF-539 CNS 100% | UACC-257 melanoma 110% | M14 melanoma 104% | HCT-15 colon 105% | HT29 colon 101% | SNB-75 CNS 117% | SNB-19 CNS 109% | U251 CNS 111% | PC-3 prostate 95.4% | SK-MEL-5 melanoma 101% | UACC-62 melanoma 104% | LOX IMVI melanoma 103% | SK-MEL-28 melanoma 114%

CCOC(=O)C(CC(c1ccccc1)N1CCCCC1)[N+](=O)[O-] (stereo not drawn)
inactive: DU-145 prostate 94.4% | K-562 leukemia 69.5% | MALME-3M melanoma 62% | MDA-MB-231 breast 86.6% | RXF 393 renal 100% | SF-268 CNS 93% | UACC-257 melanoma 89% | M14 melanoma 82.5% | HCT-15 colon 74.9% | HT29 colon 95.4% | SNB-75 CNS 86% | SNB-19 CNS 89.5% | U251 CNS 73.7% | PC-3 prostate 67.2% | SK-MEL-5 melanoma 91.2% | UACC-62 melanoma 59.9% | LOX IMVI melanoma 63.8% | SK-MEL-28 melanoma 98.8%

C(=C\c1ccccc1)/CN1CCN(C(c2ccccc2)c2ccccc2)CC1
inactive: DU-145 prostate 109% | K-562 leukemia 79.2% | MALME-3M melanoma 106% | MDA-MB-231 breast 91.5% | RXF 393 renal 81% | SF-268 CNS 98.5% | SF-539 CNS 90.7% | UACC-257 melanoma 92.1% | M14 melanoma 99.1% | HT29 colon 83.1% | SNB-75 CNS 85.4% | SNB-19 CNS 96.3% | PC-3 prostate 77.5% | SK-MEL-5 melanoma 95.5% | UACC-62 melanoma 96.9% | LOX IMVI melanoma 99.7% | SK-MEL-28 melanoma 91.9%
